# Assay results published in article PMC7862700, “An all-to-all approach to the identification of sequence-specific readers for epigenetic DNA modifications on cytosine”.
# Legend:
# Assay in all cases: DAPPL (digital affinity profiling via proximity ligation, sequencing); 10 mM Tris-HCl pH 7.5, 50 mM NaCl, 1 mM DTT, 4% glycerol, room temperature, 30 min; GST-TFs on glutathione beads, 16-mer random dsDNA library, 0.1% formaldehyde crosslink after washing; high values mean tight binding
# [1] = target: T1, FLI1 (Homo sapiens, UniProt Q01543 1-452); settings: protein: recombinant; tags: N-terminal GST; dsDNA, one strand shown
# T1 sequence: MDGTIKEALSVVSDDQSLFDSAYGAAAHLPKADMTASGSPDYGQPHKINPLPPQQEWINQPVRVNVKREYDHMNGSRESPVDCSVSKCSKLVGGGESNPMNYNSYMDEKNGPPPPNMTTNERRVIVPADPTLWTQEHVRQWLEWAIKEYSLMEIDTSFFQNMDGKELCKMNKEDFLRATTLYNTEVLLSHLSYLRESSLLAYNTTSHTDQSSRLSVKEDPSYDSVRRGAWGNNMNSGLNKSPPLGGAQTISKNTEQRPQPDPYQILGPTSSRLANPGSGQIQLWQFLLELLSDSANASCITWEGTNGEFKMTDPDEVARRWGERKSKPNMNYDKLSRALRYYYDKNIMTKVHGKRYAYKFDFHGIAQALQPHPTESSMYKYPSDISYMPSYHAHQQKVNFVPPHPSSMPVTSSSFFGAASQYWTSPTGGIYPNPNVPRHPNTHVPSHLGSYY
# Summary of the method: (§1)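 Human transcription factors fused to GST were expressed in yeast, captured on glutathione beads, given DNA barcodes and pooled with a GST-only negative control. Pools were incubated with 200 nmole of a 16-mer random double-stranded DNA library in Tris/NaCl/DTT/glycerol buffer at room temperature for 30 min. They were then washed, crosslinked with 0.1% formaldehyde, proximity-ligated (BsaI/T4 ligase, 1 h, 37 °C), PCR-amplified and sequenced on an Illumina NextSeq500. Binding signal is each 6-mer's read frequency for a factor divided by its frequency for the GST control.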
# [2] = target: T2, ELK1 (Homo sapiens, UniProt P19419 1-428); settings: protein: recombinant; tags: N-terminal GST; dsDNA, one strand shown
# T2 sequence: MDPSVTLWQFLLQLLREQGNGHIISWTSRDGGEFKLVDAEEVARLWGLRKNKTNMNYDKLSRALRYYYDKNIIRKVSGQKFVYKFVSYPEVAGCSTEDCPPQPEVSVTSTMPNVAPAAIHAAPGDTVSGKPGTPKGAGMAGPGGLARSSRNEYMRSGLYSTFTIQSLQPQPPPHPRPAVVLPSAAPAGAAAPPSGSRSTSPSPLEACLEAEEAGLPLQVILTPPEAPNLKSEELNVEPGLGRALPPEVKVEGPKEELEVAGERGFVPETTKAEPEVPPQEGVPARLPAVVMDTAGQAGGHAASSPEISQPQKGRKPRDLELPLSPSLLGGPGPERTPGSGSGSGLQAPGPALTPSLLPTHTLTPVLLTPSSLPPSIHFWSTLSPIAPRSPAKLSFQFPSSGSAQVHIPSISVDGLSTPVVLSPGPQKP
# Summary of the method: as §1
# [3] = target: T3, GABPA (Homo sapiens, UniProt Q06546 1-454); settings: protein: recombinant; tags: N-terminal GST; dsDNA, one strand shown
# T3 sequence: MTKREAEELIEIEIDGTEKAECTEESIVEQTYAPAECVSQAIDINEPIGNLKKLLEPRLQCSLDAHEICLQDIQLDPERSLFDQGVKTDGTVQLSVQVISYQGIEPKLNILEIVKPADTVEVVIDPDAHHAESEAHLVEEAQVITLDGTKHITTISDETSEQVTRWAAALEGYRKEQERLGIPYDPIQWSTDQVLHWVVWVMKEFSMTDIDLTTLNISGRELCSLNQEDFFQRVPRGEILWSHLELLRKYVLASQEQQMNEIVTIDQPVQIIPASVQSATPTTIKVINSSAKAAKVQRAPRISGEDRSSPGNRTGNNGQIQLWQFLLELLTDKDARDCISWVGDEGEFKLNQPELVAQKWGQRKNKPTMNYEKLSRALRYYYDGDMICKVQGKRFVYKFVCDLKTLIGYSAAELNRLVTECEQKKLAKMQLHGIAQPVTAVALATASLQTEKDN
# Summary of the method: as §1
# [4] = target: T4, ERG (Homo sapiens, UniProt P11308 1-479); settings: protein: recombinant; tags: N-terminal GST; dsDNA, one strand shown
# T4 sequence: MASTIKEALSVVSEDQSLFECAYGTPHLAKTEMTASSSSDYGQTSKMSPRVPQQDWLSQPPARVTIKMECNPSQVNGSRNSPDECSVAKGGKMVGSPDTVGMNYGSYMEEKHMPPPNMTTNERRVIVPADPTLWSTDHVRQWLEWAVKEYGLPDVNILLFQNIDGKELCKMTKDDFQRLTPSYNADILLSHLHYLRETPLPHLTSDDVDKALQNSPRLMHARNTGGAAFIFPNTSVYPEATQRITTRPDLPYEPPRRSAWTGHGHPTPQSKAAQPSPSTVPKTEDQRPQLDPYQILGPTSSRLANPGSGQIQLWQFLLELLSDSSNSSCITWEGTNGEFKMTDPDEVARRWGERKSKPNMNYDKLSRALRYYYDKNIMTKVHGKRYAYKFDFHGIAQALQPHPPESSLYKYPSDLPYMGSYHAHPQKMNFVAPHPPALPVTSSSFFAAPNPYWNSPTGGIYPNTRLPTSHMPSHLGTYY
# Summary of the method: as §1
# [5] = target: ELF1 (Homo sapiens, UniProt P32519 1-619); settings: protein: recombinant; tags: N-terminal GST; dsDNA, one strand shown
# Summary of the method: as §1
# [6] = target: T5, EHF (Homo sapiens, UniProt Q9NZC4 1-300); settings: protein: recombinant; tags: N-terminal GST; dsDNA, one strand shown
# T5 sequence: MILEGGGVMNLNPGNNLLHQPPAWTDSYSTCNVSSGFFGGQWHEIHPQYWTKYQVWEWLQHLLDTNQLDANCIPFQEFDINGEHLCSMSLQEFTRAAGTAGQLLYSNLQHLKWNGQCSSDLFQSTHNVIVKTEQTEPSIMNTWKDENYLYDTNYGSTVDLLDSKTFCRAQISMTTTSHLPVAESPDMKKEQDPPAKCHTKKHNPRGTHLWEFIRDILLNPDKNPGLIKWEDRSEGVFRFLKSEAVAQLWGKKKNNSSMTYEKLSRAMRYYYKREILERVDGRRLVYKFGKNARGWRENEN
# Summary of the method: as §1
# [7] = target: SPI1 (Homo sapiens, UniProt P17947 1-270); settings: protein: recombinant; tags: N-terminal GST; dsDNA, one strand shown
# Summary of the method: as §1
# [8] = target: SPIB (Homo sapiens, UniProt Q01892 1-262); settings: protein: recombinant; tags: N-terminal GST; dsDNA, one strand shown
# Summary of the method: as §1
# [9] = target: T6, ELK3 (Homo sapiens, UniProt P41970 1-407); settings: protein: recombinant; tags: N-terminal GST; dsDNA, one strand shown
# T6 sequence: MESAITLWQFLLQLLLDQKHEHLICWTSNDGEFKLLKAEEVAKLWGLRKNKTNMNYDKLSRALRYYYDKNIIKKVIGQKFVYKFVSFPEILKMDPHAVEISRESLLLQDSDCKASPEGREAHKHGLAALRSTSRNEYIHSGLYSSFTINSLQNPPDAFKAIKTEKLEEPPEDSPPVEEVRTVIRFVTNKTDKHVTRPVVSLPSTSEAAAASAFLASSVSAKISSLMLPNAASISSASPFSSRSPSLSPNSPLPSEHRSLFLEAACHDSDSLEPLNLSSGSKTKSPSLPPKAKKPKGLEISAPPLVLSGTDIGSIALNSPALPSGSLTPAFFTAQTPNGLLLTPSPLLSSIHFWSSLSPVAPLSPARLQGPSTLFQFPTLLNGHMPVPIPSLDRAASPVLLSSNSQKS
# Summary of the method: as §1
# [10] = target: T7, FEV (Homo sapiens, UniProt Q99581 1-238); settings: protein: recombinant; tags: N-terminal GST; dsDNA, one strand shown
# T7 sequence: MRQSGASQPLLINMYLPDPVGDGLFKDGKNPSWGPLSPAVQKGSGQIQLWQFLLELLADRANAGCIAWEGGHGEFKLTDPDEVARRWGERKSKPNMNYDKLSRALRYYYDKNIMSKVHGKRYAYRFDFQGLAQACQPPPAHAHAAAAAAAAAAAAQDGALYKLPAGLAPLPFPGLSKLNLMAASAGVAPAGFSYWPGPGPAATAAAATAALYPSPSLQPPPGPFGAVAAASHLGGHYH
# Summary of the method: as §1
# [11] = target: ETV5 (Homo sapiens, UniProt P41161 1-510); settings: protein: recombinant; tags: N-terminal GST; dsDNA, one strand shown
# Summary of the method: as §1
# [12] = target: HSF1 (Homo sapiens, UniProt Q00613 1-529); settings: protein: recombinant; tags: N-terminal GST; chain copies: 3; dsDNA, one strand shown
# Summary of the method: as §1
# [13] = target: T8, SPIC (Homo sapiens, UniProt Q8N5J4 1-248); settings: protein: recombinant; tags: N-terminal GST; dsDNA, one strand shown
# T8 sequence: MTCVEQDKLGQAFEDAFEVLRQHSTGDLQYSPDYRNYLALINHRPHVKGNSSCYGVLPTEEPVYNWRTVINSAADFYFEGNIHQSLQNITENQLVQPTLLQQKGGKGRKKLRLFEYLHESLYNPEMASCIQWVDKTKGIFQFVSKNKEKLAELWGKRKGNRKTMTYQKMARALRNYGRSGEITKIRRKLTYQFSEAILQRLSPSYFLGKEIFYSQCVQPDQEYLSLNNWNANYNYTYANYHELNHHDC
# Summary of the method: as §1
# [14] = target: ELF4 (Homo sapiens, UniProt Q99607 1-663); settings: protein: recombinant; tags: N-terminal GST; dsDNA, one strand shown
# Summary of the method: as §1
# [15] = target: T9, ELK4 (Homo sapiens, UniProt P28324-2 1-405); settings: protein: recombinant; tags: N-terminal GST; dsDNA, one strand shown
# T9 sequence: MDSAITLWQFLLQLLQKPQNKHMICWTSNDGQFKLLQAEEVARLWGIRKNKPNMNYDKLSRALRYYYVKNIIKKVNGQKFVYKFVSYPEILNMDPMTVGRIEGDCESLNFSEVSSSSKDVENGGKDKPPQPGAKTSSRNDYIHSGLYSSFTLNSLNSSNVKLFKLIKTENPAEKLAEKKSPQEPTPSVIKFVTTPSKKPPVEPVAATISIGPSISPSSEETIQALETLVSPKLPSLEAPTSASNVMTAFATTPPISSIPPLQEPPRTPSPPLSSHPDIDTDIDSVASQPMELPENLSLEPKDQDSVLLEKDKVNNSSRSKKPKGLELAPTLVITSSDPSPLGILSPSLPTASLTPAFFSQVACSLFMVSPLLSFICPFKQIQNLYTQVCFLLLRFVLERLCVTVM
# Summary of the method: as §1
# [16] = target: T10, ETV2 (Homo sapiens, UniProt O00321 1-342); settings: protein: recombinant; tags: N-terminal GST; dsDNA, one strand shown
# T10 sequence: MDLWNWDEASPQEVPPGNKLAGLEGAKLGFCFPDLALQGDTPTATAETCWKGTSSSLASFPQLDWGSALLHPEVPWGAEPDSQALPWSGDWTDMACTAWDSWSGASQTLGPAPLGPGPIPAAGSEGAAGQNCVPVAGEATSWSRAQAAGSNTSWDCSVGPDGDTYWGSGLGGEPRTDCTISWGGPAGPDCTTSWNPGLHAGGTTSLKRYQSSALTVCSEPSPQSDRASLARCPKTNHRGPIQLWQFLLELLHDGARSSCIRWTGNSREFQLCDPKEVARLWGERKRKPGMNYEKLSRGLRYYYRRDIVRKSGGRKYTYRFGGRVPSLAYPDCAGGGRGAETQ
# Summary of the method: as §1
# [17] = target: T11, ELF3 (Homo sapiens, UniProt P78545 1-371); settings: protein: recombinant; tags: N-terminal GST; dsDNA, one strand shown
# T11 sequence: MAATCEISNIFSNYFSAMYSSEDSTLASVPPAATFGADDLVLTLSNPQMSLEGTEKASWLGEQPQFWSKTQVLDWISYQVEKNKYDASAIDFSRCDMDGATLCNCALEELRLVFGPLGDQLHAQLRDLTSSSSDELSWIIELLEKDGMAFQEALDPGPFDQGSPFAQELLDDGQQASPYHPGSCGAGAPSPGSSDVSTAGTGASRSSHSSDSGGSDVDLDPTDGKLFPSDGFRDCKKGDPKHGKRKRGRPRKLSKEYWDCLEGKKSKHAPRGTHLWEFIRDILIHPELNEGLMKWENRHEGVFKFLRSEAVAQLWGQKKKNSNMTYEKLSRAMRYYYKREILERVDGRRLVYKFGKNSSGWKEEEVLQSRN
# Summary of the method: as §1
# [18] = target: CRX (Homo sapiens, UniProt O43186 1-299); settings: protein: recombinant; tags: N-terminal GST; dsDNA, one strand shown
# Summary of the method: as §1
# [19] = target: ETV1 (Homo sapiens, UniProt P50549 1-477); settings: protein: recombinant; tags: N-terminal GST; dsDNA, one strand shown
# Summary of the method: as §1
# Sequence of ELF1 (P32519 whole entry): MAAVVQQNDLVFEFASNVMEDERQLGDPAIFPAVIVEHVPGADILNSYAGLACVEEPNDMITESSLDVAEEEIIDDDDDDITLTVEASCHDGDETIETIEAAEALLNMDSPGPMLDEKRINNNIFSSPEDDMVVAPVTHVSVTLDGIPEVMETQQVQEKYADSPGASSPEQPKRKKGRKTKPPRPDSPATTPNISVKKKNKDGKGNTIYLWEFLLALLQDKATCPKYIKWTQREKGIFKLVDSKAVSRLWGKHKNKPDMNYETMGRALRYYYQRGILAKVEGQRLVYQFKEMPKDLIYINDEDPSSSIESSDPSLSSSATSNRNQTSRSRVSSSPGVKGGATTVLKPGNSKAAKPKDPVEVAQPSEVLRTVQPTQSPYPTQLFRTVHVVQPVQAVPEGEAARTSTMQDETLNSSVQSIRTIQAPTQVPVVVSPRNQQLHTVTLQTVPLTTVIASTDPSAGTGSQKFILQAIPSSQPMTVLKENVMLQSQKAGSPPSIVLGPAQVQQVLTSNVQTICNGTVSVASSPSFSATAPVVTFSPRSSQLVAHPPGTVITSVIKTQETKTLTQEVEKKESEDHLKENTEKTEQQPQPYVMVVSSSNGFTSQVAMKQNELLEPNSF
# Sequence of CRX (O43186 whole entry): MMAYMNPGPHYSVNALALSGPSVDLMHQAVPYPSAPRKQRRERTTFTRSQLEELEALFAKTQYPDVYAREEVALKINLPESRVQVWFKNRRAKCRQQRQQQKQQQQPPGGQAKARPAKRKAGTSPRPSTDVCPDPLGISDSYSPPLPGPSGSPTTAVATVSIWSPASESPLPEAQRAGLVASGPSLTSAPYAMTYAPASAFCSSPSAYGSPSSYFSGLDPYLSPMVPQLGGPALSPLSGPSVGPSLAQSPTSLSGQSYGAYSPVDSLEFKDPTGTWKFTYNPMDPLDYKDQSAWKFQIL
# Sequence of ETV5 (P41161 whole entry): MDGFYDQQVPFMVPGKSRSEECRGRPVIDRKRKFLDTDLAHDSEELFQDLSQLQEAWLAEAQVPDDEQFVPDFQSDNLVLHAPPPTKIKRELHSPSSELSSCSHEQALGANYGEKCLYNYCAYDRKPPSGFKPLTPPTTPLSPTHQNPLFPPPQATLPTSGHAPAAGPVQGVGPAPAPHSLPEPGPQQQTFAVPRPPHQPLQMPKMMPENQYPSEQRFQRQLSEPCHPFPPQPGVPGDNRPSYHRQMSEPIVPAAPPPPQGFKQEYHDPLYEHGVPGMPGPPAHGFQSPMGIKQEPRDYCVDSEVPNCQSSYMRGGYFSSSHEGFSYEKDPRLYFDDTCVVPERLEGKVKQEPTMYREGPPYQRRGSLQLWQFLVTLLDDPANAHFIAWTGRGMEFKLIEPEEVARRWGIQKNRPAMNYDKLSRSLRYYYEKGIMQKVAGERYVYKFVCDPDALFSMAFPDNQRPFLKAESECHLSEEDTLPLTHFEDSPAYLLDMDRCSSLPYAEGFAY
# Sequence of SPIB (Q01892 whole entry): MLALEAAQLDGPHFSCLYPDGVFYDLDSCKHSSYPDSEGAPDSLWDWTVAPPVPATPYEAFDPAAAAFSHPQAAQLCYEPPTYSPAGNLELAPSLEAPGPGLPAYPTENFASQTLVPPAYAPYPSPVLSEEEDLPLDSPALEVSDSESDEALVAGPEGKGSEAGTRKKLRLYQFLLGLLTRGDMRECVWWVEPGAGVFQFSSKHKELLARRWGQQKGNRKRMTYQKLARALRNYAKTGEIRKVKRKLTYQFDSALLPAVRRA
# Sequence of ETV1 (P50549 whole entry): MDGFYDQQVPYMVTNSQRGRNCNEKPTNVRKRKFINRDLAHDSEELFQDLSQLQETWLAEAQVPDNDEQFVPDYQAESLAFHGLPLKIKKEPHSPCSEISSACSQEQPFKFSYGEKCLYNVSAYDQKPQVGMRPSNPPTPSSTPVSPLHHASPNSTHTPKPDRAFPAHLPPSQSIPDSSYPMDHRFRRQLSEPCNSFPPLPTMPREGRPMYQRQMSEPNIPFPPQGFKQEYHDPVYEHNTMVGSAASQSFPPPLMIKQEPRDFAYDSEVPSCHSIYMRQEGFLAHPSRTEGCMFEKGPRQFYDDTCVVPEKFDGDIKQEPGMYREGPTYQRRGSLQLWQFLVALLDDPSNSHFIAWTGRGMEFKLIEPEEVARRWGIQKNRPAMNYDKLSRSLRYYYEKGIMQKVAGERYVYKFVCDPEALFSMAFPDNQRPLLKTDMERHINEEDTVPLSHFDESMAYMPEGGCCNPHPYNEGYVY
# Sequence of HSF1 (Q00613 whole entry): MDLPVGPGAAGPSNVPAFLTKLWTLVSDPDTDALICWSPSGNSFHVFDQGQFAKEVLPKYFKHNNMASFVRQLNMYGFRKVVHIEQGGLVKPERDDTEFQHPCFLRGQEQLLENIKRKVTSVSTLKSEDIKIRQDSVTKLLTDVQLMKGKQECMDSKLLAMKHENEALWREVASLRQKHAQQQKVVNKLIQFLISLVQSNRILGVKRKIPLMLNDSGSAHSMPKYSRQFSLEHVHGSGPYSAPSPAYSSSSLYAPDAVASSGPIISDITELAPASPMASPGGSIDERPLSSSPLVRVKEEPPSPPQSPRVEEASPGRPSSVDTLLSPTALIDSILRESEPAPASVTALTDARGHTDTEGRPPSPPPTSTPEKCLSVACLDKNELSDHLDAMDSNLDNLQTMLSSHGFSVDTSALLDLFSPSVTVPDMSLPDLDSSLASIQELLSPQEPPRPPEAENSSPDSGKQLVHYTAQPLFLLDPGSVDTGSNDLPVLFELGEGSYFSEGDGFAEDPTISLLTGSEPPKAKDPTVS
# Sequence of ELF4 (Q99607 whole entry): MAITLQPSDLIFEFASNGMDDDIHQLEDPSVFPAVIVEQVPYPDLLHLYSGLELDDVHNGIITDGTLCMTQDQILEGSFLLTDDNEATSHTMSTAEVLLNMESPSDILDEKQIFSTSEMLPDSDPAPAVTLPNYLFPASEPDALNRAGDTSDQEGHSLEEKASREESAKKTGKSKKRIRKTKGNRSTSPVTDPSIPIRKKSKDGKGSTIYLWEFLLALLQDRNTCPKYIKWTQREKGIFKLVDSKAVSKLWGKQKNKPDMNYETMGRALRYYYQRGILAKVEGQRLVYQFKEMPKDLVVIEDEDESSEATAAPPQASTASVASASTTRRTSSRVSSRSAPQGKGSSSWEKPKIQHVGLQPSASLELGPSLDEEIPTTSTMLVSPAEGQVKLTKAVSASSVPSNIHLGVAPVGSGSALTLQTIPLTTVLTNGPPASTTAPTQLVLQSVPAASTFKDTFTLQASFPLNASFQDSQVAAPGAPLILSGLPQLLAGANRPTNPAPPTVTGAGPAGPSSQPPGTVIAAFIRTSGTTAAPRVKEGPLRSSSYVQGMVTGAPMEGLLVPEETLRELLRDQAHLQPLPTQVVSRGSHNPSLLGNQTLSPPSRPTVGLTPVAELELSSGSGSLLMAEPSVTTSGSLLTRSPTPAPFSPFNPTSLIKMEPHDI
sequence,measurement,setting,value
TCCGAC,binding signal,[1],"1.42 fold enrichment (6-mer frequency, TF over GST control)"
same,binding signal,[2],"1.47 fold enrichment (6-mer frequency, TF over GST control)"
same,binding signal,[3],"1.32 fold enrichment (6-mer frequency, TF over GST control)"
same,binding signal,[4],"1.46 fold enrichment (6-mer frequency, TF over GST control)"
same,binding signal,[5],"1.42 fold enrichment (6-mer frequency, TF over GST control)"
same,binding signal,[6],"1.46 fold enrichment (6-mer frequency, TF over GST control)"
same,binding signal,[7],"1.37 fold enrichment (6-mer frequency, TF over GST control)"
same,binding signal,[8],"1.46 fold enrichment (6-mer frequency, TF over GST control)"
same,binding signal,[9],"1.56 fold enrichment (6-mer frequency, TF over GST control)"
same,binding signal,[10],"1.68 fold enrichment (6-mer frequency, TF over GST control)"
same,binding signal,[11],"1.44 fold enrichment (6-mer frequency, TF over GST control)"
same,binding signal,[12],"1.23 fold enrichment (6-mer frequency, TF over GST control)"
same,binding signal,[13],"1.59 fold enrichment (6-mer frequency, TF over GST control)"
same,binding signal,[14],"1.44 fold enrichment (6-mer frequency, TF over GST control)"
same,binding signal,[15],"1.43 fold enrichment (6-mer frequency, TF over GST control)"
same,binding signal,[16],"1.35 fold enrichment (6-mer frequency, TF over GST control)"
same,binding signal,[17],"1.47 fold enrichment (6-mer frequency, TF over GST control)"
same,binding signal,[18],"1.25 fold enrichment (6-mer frequency, TF over GST control)"
same,binding signal,[19],"1.55 fold enrichment (6-mer frequency, TF over GST control)"
